# Experimental data: ChEMBL document CHEMBL1961873, “Compounds: GSK PKIS; Assays: Nanosyn kinase panel” (2012)
# Experiments:
# [1] = molecular target: Mitogen-activated protein kinase 3 (Homo sapiens) (UniProt P27361); conditions: at 1 µM;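 also: values are mean percent inhibition of MAPK3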
# [2] = molecular target: SRSF protein kinase 3 (Homo sapiens) (UniProt Q9UPE1); conditions: at 0.1 µM
# [3] = molecular target: SRSF protein kinase 3 (Homo sapiens) (UniProt Q9UPE1); conditions: at 1 µM
# [4] = molecular target: Mitogen-activated protein kinase 14 (Homo sapiens) (UniProt Q16539); conditions: at 0.1 µM
# [5] = molecular target: Mitogen-activated protein kinase 14 (Homo sapiens) (UniProt Q16539); conditions: at 1 µM
# [6] = molecular target: Mitogen-activated protein kinase 11 (Homo sapiens) (UniProt Q15759); conditions: at 0.1 µM
# [7] = molecular target: Mitogen-activated protein kinase 11 (Homo sapiens) (UniProt Q15759); conditions: at 1 µM
# [8] = molecular target: T1, Mitogen-activated protein kinase 13 (Homo sapiens) (UniProt O15264); conditions: at 0.1 µM
# T1 sequence (whole entry): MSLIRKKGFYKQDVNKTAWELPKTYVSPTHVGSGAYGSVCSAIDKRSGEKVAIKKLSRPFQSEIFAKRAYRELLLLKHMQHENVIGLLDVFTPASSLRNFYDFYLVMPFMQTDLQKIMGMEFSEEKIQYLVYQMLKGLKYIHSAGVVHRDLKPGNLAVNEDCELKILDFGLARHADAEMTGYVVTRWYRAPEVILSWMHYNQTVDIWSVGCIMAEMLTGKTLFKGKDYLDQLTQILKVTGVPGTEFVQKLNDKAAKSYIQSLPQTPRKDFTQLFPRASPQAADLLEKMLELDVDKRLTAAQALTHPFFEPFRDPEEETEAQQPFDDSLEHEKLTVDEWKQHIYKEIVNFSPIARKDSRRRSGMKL
# [9] = molecular target: T1, Mitogen-activated protein kinase 13 (Homo sapiens); conditions: at 1 µM
# [10] = molecular target: T2, Mitogen-activated protein kinase 12 (Homo sapiens) (UniProt P53778); conditions: at 0.1 µM
# T2 sequence (whole entry): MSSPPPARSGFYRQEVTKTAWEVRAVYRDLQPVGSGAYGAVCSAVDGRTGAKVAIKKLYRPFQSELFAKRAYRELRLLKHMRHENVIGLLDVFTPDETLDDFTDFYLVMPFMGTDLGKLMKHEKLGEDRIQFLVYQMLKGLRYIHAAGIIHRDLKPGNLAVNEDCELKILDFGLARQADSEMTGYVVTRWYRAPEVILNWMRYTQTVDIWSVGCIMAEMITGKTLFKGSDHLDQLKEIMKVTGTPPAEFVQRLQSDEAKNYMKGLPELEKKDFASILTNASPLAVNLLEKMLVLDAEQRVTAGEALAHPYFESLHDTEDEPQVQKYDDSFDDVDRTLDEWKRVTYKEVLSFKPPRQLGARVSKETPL
# [11] = molecular target: T2, Mitogen-activated protein kinase 12 (Homo sapiens); conditions: at 1 µM
# [12] = molecular target: SRSF protein kinase 1 (Homo sapiens) (UniProt Q96SB4); conditions: at 0.1 µM
# [13] = molecular target: SRSF protein kinase 1 (Homo sapiens) (UniProt Q96SB4); conditions: at 1 µM
# [14] = molecular target: Phosphatidylinositol 4,5-bisphosphate 3-kinase catalytic subunit alpha isoform (Homo sapiens) (UniProt P42336); conditions: at 0.1 µM
# [15] = molecular target: Phosphatidylinositol 4,5-bisphosphate 3-kinase catalytic subunit alpha isoform (Homo sapiens) (UniProt P42336); conditions: at 1 µM
# [16] = molecular target: T3, Phosphatidylinositol 4,5-bisphosphate 3-kinase catalytic subunit delta isoform (Homo sapiens) (UniProt O00329); conditions: at 0.1 µM
# T3 sequence (whole entry): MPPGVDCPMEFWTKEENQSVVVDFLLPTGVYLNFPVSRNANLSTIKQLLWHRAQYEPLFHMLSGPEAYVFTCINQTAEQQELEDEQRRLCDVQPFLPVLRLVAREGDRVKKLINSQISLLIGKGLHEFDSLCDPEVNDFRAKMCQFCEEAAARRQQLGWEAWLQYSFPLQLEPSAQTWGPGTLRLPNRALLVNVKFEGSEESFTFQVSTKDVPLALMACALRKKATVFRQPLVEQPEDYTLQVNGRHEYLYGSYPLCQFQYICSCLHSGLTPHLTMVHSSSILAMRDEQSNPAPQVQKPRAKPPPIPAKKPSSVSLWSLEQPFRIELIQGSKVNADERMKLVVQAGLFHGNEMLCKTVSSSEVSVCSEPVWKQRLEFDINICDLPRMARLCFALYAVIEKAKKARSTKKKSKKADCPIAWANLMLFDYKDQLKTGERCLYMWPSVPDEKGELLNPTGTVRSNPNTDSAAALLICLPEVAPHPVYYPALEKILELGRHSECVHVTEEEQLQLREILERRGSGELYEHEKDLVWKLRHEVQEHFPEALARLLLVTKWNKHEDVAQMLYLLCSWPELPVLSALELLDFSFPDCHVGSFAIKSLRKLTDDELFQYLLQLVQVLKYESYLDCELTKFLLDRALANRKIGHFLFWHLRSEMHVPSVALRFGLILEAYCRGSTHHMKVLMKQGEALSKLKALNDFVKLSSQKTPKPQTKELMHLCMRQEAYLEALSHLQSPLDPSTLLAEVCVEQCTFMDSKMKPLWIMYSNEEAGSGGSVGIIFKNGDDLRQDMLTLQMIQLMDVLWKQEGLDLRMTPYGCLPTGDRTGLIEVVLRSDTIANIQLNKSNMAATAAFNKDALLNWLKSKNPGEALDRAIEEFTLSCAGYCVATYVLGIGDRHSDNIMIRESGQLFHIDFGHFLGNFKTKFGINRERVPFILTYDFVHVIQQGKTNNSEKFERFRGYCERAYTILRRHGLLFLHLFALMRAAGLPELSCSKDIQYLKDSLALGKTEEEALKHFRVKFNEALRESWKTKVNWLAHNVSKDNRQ
# [17] = molecular target: T3, Phosphatidylinositol 4,5-bisphosphate 3-kinase catalytic subunit delta isoform (Homo sapiens); conditions: at 1 µM
# [18] = molecular target: Phosphatidylinositol 4-kinase beta (Homo sapiens) (UniProt Q9UBF8); conditions: at 0.1 µM
# [19] = molecular target: Phosphatidylinositol 4-kinase beta (Homo sapiens) (UniProt Q9UBF8); conditions: at 1 µM
# [20] = molecular target: Sphingosine kinase 1 (Homo sapiens) (UniProt Q9NYA1); conditions: at 0.1 µM;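 also: mean percent inhibition of SPHK1 activity, measured within the GSK PKIS screening panel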
# Sphingosine kinase 1 (Homo sapiens), sequence (Q9NYA1 whole entry): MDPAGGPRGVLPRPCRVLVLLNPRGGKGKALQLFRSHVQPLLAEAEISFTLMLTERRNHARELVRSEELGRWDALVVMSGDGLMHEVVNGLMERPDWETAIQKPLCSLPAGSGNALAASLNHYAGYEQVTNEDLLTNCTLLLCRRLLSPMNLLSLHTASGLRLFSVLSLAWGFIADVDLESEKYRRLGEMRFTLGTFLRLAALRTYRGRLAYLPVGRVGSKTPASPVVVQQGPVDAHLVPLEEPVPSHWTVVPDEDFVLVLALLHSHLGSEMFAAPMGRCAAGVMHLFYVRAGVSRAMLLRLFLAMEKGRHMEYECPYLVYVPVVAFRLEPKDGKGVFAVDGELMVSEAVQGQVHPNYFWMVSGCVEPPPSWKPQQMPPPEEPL
# Mitogen-activated protein kinase 11 (Homo sapiens), sequence (Q15759 whole entry): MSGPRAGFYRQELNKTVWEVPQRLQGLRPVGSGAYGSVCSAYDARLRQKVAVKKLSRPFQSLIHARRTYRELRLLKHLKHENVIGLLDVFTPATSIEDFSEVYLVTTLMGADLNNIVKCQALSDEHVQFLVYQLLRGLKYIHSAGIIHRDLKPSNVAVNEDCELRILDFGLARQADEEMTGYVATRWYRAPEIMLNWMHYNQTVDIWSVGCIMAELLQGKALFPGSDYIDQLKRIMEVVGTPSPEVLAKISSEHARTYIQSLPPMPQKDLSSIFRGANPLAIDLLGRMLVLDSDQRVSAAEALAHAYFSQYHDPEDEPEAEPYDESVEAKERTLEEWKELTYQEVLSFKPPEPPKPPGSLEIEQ
# Phosphatidylinositol 4-kinase beta (Homo sapiens), sequence (Q9UBF8 2-816 limits assumed): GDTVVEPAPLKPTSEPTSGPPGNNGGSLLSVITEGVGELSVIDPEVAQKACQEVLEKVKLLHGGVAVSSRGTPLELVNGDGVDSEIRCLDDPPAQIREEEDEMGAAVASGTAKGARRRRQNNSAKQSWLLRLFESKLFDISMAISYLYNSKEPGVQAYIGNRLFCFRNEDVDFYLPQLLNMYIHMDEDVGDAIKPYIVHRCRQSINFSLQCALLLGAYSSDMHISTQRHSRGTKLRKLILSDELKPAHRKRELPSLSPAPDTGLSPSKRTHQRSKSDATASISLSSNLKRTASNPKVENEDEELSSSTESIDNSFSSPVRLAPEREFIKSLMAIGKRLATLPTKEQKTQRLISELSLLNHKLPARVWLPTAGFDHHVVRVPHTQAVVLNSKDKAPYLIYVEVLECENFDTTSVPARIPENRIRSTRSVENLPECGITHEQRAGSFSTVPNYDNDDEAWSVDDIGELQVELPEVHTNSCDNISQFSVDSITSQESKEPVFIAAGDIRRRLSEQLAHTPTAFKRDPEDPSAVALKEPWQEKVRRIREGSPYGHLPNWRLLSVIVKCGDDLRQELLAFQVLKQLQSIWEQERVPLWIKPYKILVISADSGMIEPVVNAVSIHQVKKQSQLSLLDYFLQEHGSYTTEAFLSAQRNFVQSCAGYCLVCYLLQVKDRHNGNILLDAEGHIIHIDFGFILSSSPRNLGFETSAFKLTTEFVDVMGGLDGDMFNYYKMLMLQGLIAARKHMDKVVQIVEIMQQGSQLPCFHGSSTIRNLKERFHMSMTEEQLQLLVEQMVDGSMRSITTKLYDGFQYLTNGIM
# SRSF protein kinase 3 (Homo sapiens), sequence (Q9UPE1 whole entry): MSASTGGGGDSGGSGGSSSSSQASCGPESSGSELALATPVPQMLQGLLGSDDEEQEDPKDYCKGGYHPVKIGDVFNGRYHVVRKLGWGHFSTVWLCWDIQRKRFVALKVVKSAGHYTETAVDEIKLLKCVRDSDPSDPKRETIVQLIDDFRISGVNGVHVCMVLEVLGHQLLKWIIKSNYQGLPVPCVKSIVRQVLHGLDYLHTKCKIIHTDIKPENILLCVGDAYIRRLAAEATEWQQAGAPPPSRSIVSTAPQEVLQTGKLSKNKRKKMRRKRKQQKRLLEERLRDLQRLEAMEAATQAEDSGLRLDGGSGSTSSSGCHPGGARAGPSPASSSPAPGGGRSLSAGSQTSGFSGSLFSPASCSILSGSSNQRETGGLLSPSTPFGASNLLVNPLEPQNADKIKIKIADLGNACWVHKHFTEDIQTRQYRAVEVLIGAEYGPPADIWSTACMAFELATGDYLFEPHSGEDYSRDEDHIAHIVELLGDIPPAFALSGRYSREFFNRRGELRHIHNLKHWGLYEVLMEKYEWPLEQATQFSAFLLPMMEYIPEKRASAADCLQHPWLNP
# Mitogen-activated protein kinase 14 (Homo sapiens), sequence (Q16539 whole entry): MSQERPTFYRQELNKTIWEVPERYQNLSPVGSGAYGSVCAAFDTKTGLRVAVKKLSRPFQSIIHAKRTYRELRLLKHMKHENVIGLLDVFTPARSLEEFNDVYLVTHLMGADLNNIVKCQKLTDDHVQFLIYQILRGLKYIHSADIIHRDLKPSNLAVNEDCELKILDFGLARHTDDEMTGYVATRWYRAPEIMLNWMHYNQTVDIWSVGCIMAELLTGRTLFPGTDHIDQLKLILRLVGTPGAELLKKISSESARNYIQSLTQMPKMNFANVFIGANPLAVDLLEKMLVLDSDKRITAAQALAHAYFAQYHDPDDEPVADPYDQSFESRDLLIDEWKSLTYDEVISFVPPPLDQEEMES
# SRSF protein kinase 1 (Homo sapiens), sequence (Q96SB4 whole entry, canonical isoform): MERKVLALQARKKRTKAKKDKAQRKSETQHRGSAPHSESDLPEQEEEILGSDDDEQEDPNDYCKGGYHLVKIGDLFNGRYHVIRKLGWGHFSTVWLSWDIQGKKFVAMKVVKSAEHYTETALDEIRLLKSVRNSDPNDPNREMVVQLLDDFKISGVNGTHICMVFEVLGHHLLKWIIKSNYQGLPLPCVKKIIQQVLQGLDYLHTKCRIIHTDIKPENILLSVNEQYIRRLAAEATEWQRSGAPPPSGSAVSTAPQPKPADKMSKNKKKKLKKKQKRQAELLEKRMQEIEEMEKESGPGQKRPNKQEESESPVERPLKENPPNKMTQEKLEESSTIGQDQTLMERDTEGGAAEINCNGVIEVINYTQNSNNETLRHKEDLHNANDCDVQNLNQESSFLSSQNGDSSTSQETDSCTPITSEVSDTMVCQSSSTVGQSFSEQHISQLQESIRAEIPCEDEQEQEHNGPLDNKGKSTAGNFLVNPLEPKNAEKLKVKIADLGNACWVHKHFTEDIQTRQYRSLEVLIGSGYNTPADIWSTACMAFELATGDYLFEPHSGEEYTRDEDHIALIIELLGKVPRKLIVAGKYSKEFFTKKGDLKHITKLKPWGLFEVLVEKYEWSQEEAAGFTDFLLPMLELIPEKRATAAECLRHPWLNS
# Phosphatidylinositol 4,5-bisphosphate 3-kinase catalytic subunit alpha isoform (Homo sapiens), sequence (P42336 whole entry, canonical isoform): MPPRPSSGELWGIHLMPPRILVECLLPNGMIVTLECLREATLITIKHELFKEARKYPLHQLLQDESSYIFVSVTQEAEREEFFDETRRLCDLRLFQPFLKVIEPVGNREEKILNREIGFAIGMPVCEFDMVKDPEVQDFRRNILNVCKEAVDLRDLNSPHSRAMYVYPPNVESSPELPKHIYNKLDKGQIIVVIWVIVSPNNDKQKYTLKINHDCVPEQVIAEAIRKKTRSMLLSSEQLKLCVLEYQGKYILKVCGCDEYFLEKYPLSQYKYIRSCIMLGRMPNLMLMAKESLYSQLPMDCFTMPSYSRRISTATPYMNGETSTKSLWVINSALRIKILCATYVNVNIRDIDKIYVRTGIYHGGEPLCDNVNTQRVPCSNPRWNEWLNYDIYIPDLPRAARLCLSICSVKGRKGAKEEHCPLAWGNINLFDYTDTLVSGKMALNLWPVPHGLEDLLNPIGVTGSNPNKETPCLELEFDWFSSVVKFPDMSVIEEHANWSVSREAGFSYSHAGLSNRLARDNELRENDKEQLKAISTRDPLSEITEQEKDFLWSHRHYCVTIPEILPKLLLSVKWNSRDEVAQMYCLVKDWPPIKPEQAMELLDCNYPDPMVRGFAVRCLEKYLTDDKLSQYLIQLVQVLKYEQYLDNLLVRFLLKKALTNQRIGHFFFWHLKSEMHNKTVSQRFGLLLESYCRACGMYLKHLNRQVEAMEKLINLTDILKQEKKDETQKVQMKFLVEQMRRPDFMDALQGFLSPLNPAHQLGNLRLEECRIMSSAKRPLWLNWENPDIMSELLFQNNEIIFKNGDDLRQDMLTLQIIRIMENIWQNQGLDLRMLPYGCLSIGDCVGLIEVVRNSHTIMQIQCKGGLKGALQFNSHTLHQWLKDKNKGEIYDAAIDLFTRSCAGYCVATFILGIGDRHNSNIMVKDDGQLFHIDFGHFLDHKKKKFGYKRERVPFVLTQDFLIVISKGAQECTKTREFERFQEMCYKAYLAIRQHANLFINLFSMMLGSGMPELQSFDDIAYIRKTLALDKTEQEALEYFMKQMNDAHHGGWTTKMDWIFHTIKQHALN
# Mitogen-activated protein kinase 3 (Homo sapiens), sequence (P27361 whole entry): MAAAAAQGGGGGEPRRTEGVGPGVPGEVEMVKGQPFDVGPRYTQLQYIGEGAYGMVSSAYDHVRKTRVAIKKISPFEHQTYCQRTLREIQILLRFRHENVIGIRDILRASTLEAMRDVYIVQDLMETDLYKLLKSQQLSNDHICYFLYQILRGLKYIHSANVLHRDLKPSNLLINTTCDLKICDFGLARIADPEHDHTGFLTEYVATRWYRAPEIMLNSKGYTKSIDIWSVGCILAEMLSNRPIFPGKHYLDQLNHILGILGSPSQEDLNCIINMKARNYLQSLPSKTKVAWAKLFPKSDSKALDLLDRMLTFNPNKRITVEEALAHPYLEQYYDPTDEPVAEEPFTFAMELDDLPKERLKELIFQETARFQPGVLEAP
Structure (SMILES),inhibition [1] [%],inhibition [2] [%],inhibition [3] [%],inhibition [4] [%],inhibition [5] [%],inhibition [6] [%],inhibition [7] [%],inhibition [8] [%],inhibition [9] [%],inhibition [10] [%],inhibition [11] [%],inhibition [12] [%],inhibition [13] [%],inhibition [14] [%],inhibition [15] [%],inhibition [16] [%],inhibition [17] [%],inhibition [18] [%],inhibition [19] [%],inhibition [20] [%]
CCn1c(-c2nonc2N)nc2c(N3CCCC3)nccc21,1.82,0.04,-1.21,1.24,-3.47,0.58,2.54,-0.53,-1.01,0.01,-1.61,0.36,0.58,-1.75,-0.26,0.19,0.29,-6.46,-2.5,2.26
Cc1nn(C)c2cc(N(C)c3ccnc(Nc4cccc(S(N)(=O)=O)c4)n3)ccc12,0.11,-3.4,-1.66,4.32,19.7,3.77,25.1,1.54,4.16,-0.41,2.2,-1.51,-1.14,6.6,30.8,10.5,53.8,,-0.74,-0.2
CCn1c(-c2nonc2N)nc2cncc(C(=O)N3CCNCC3)c21,7.02,0.64,-1.54,14.5,20.5,5.86,5.3,6.15,7.35,3.73,5.97,-1.32,-1.85,5.78,5.67,1.16,2.58,-4.56,,-1.49
CS(=O)(=O)CCN(CC#N)Cc1ccc(-c2ccc3ncnc(Nc4ccc(OCc5cccc(F)c5)c(Cl)c4)c3c2)o1,1.61,-3.37,-0.95,4.64,3.94,1.26,0.56,3.05,2.39,2.47,2.68,-2.4,-1.01,2.09,4.03,1.1,4.27,2.65,3.34,1.82
Nc1ncnc2occ(-c3ccc(NC(=O)Nc4cccc(C(F)(F)F)c4)cc3)c12,3.6,19,62.5,16.1,43.4,9.18,41,6.92,19.3,7.81,37.5,1.49,18.5,4.75,4.88,1.25,4.92,-1.39,1.22,0.57
CN(C)c1cc2c(Nc3ccc4nc(Cc5ccccc5)[nH]c4c3)ncnc2cn1,4.66,-0.28,-1.52,6.65,9.66,1.34,,1.99,5.16,5.41,2.45,-1.74,-1.6,7,8.83,7.22,8.91,-2.6,5.38,-1.38
O=C1NC(=O)C(c2ccc(Cl)cc2)=C1Nc1ccc(Cl)c(C(=O)O)c1,0,0.85,1.51,0.32,-0.58,-1.36,-1.39,-5.51,-3.8,-2.36,-2.21,1.64,3.21,1.09,2.23,3.38,2.76,-1.72,-4.96,-1.27
N#Cc1c(NC(=O)c2cccc3ccccc23)sc2c1CCCC2,0.11,-0.61,-2.89,2.97,5.23,0.78,4.42,2.16,3.76,2.38,2.56,-2.33,-3.29,1.58,4.62,2.32,4.96,-2.84,-0.74,-0.7
NC(=O)c1ccc(-c2nc(-c3ccccn3)c(-c3ccc4c(c3)OCO4)[nH]2)cc1,1.38,-1.12,0.34,7.26,15.5,5.42,10.6,1.16,2.44,0.17,1.74,-2.38,-2.03,1.4,-0.55,0.37,2.45,-5.45,-2.85,3.02
CNC(=O)c1cncc(/C=C/c2c(Cl)cccc2Cl)c1,3.8,2.22,0.6,6.41,8.04,2.44,4.25,3.64,5.05,3.45,6.19,-3.5,-0.45,2.99,2.83,0.54,0.66,-0.69,2.57,-1.45
COc1ccc(COc2ccc(Cc3cnc(N)nc3N)cc2OC)cc1,0.29,2.01,0.79,0.58,4.45,2.44,1,,0.37,-1.2,1.41,-0.52,-2.52,0.14,1.07,-0.96,0.68,2.15,-1.98,-3.33
CC(C)=Cc1cccc2c1/C(=N/Nc1ccc(S(N)(=O)=O)cc1)C(=O)N2,2.62,-0.98,3.29,0.04,1.72,0.78,5.29,0.28,1.32,-0.48,-0.16,0.13,2.55,0.06,1.06,0.23,1.67,1.78,3.22,2.28
Fc1cccc(COc2ccc(Nc3ncnc4sc(-c5cccs5)cc34)cc2Cl)c1,1.8,0.46,0.83,0.93,1.59,-0.98,-0.33,1.26,0.64,0.6,0.86,0.18,-1.11,0.9,4.07,-0.78,2.29,0.44,-0.43,-1.15
O=C1NC(=O)C(c2ccccc2Cl)=C1Nc1cccc(O)c1,1.29,1.93,4.52,2.48,4.36,2.37,0.91,1.98,4.14,5.33,0.99,-0.74,1.37,1.03,1.86,2.66,3.71,1.19,-2.78,-1.24
